Compound activity deposited in PubChem BioAssay by Sanford-Burnham Center for Chemical Genomics.
p-CIP stab down: lowers stability of the mouse p/CIP coactivator protein. F442A p/CIP-EGFP cells, EGFP fluorescence, 16 h. decrease of EGFP signal, % at 10 µM. 290,000 tested, 0.01% active. AID 1984;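 active means EGFP signal decrease of at least 30% at 10 µM or well 3 SD below plate mean, unless failing retest; inactive means the rest, including hits failing retest or dose response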
MIN6 prolif: inducers of beta-cell replication in MIN6 cells; AID 2380; 330,000 tested, 0.29% active; MIN6 cells proliferation, ATPlite luminescence, 48 h; cells starved in 0.2% serum; 100% = growth in 10% serum; proliferation, % at 10 µM;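 active means compounds whose signal lies at least 3.5 SD above the mean of all wells on their plate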
FAS TE block: inhibitors of human fatty acid synthase thioesterase domain | P49327 | recombinant FAS-TE, OMFH fluorogenic substrate, fluorescence endpoint | inhibition, % at 15 µM | 360,000 tested, 0.67% active;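 active means compounds whose normalised, plate-corrected inhibition of enzyme fluorescence in the single-dose primary screen is 50% or more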
MPTP block: inhibitors of mitochondrial permeability transition pore. isolated mouse mitochondria, Ca2+ swelling absorbance, 30 min. inhibition, % at 10 µM. 360,000 tested, 1.4% active. AID 602449;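 active means inhibition of 50% or more, scaled per plate between neutral and stimulator controls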
GRIN3A LBD mod: modulators (binders) of human NR3A ligand-binding domain; NR3A LBD differential scanning fluorimetry, Tm shift; 0% = protein alone, 100% = glycine-bound protein; Tm shift relative to glycine control, % at 25 µM; 340,000 tested, 2.5% active; AID 1259313;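 active means melting temperature shift of at least 10% of the positive control shift, at one fixed dose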
Of the large screens only hits and unclear results are named; the others gave an inactive call. Compounds with a hit are over-represented: about 4.1% of the library has one in this group of screens.

CCCCCCCCOC(=O)c1c(CSC(=N)N)n(C)c2cc(Br)c(OC(C)=O)cc12	GRIN3A LBD mod 40
COc1ccc(C(=O)/C=C\c2ccc(NC(=O)c3cccs3)cc2)cc1	GRIN3A LBD mod 23
Cc1ccc(CSc2ccc(S(=O)(=O)N3CCCC3)cn2)cc1	none (no result: p-CIP stab down)
C=CCn1c(CCC(=O)Nc2ccc(C)c(Cl)c2)nnc1SCC(=O)Nc1ccccc1C	none
CCc1[nH]c(=O)c(C#N)c2c1CSC(C)(C)C2	GRIN3A LBD mod 12.7
O=C1NC(=S)S/C1=C\c1cc(Cl)cc(Cl)c1O	GRIN3A LBD mod 16.6 (no result: p-CIP stab down, MIN6 prolif)
CC(/C=N/NC(=O)Cc1cc(=O)[nH][nH]1)=C\c1ccccc1	none
CN1c2ccccc2Oc2c(c(=O)n(C)c(=O)n2C)C1c1cccc([N+](=O)[O-])c1 (stereo unspecified)	none
Cc1cc(Nc2cccc(Cl)c2)nc(-c2ccccc2O)n1	GRIN3A LBD mod 37
CCCCSc1nc2c(c(C(F)(F)F)c1C#N)CCC2	none
COC1=CC(=O)OC(c2ccccc2)C1 (stereo unspecified)	none (no result: p-CIP stab down, MIN6 prolif, FAS TE block, GRIN3A LBD mod)
Clc1cccc(Nc2nc(-c3ccncc3)cs2)c1	GRIN3A LBD mod 30.6
CC(C)(C)NC(=O)C[C@H]1C[C@H](C(=O)N2CCOCC2)[C@@]2(CCC3CCCC3)c3[nH]c4cc(-c5ccco5)ccc4c3CCN2C1=O	FAS TE block 57.5 (no result: p-CIP stab down, MIN6 prolif)
Clc1nc(Nc2ccccc2)nc(Nc2ccccc2)n1	GRIN3A LBD mod 18.1
NS(=O)(=O)c1ccc(Nc2nc(-c3cccc([N+](=O)[O-])c3)cs2)cc1	GRIN3A LBD mod 16.5
O=C(c1ccc(COc2ccc(Br)cc2)o1)N1N=C(C(F)F)CC1(O)C(F)F (stereo unspecified)	GRIN3A LBD mod 19
Nc1ccccc1SCC(=O)Nc1nc(-c2ccccc2)cs1	GRIN3A LBD mod 10.6
Cc1ccc(NS(=O)(=O)c2cc(NC(=O)c3cc4c(s3)CCCC4)ccc2C)c(C)c1	GRIN3A LBD mod 24.7
Cn1c(=O)n(C)c2cc(/C=N/NC(=O)c3ccc(Cl)cc3)ccc21	none
CCOC(=O)CC(=O)CSc1nc2c(c(C)c1C#N)CCC2	GRIN3A LBD mod 19.9
O=C(C[n+]1cccc(C(=O)Nc2ccccc2)c1)c1ccccc1	none (no result: p-CIP stab down, MIN6 prolif, GRIN3A LBD mod)
CN(C)C(=O)CCc1ccc2c3c([nH]c2c1)[C@]1(CCc2ccccc2)[C@@H](C(=O)N2CCCCC2)C[C@H](CC(=O)NCc2cccc(C(F)(F)F)c2)C(=O)N1CC3	GRIN3A LBD mod 15 (no result: p-CIP stab down, MIN6 prolif)
Cc1cccc(N2C(=O)N3[C@H](c4ccc(Br)cc4)[C@@H]4C(=O)N(C(C)(C)C)C(=O)[C@@H]4[C@]3(C)C2=O)c1	none
CC(=O)Nc1ccc(Nc2nc(Cl)nc(Nc3ccc(NC(C)=O)cc3)n2)cc1	GRIN3A LBD mod 13.1
COC(=O)[C@]12CCCCC=C1N(Cc1ccc(Cl)cc1Cl)C(=O)[C@H](CC(=O)NCC13CC4CC(CC(C4)C1)C3)C2	none (no result: p-CIP stab down, MIN6 prolif, GRIN3A LBD mod)
COc1ccc2[nH]cc(/C=C/C(=O)c3ccccc3)c2c1	GRIN3A LBD mod 29
Cc1ccc(C(=O)Nc2cccc(C(=O)NCc3ccccc3)c2)o1	none
O=C(Nc1ccccc1)NC1CCCCCCC1	none (no result: p-CIP stab down)
Cc1ccc(OC(C)C(=O)Nc2ccc(C)c(S(=O)(=O)Nc3ccc(C)cc3C)c2)cc1 (stereo unspecified)	GRIN3A LBD mod 11.6
c1ccc(Nc2nc3ccccc3o2)cc1	none
CCn1nc(C)c(NC(=O)CCSc2nc(-c3ccco3)cc(C(F)(F)F)n2)c1C	GRIN3A LBD mod 557.2
O=C(NC(c1ccc(Cl)cc1)c1ccccn1)C1CCN(CCOc2ccc(Cl)cc2Cl)CC1 (stereo unspecified)	none (no result: p-CIP stab down, MIN6 prolif, GRIN3A LBD mod)
CCCOc1ccc(NC(=O)CC2C(=O)N(Cc3ccccc3)C(=S)N2Cc2cccs2)cc1 (stereo unspecified)	GRIN3A LBD mod 16
Cc1cnc(CNC(=O)c2csc([C@@H]3O[C@H](CO)[C@H](O)[C@H](O)[C@H]3O)n2)cn1	none (no result: p-CIP stab down, MIN6 prolif, GRIN3A LBD mod)
Cc1cccc2c1CC(C)(C)N=C2C1=C(O)CCCC1=O	GRIN3A LBD mod 14
CC(C)CN(C(=O)c1cc(=O)[nH]c2ccccc12)c1c(N)n(Cc2ccccc2)c(=O)[nH]c1=O	GRIN3A LBD mod 11.5 (no result: p-CIP stab down)
O=C(COc1cccc(C(F)(F)F)c1)Nc1ccc2[nH]ncc2c1	GRIN3A LBD mod 18
CCCN1C(=O)COc2ccc(-c3n[nH]c(=O)c4ccccc34)cc21	none
CC(C)(C)c1ccc(C(=O)CC(=O)c2cc(Cl)ccc2O)cc1	none
COc1cc(/C=N/NC(=O)CCN2CCN(C)CC2)cc2c1OCO2	GRIN3A LBD mod 11
COc1cccc(NC(=O)CN2C(=O)CSc3ccc(S(=O)(=O)N4CCOCC4)cc32)c1	none
CCCCOC(=O)c1ccc(NC(=O)Nc2ccc(OC)c(OC)c2)cc1	GRIN3A LBD mod 19.0
COc1ccc2nc(NC(=O)CSc3nc4ccccc4o3)sc2c1	GRIN3A LBD mod 15
Cc1cc(C)nc(/N=c2/ssnc2Cl)c1	none
Cc1cccc(NC(=S)/N=C(\N)Nc2nc(C)c3ccc(C)cc3n2)c1	none
CN(C)S(=O)(=O)c1ccccc1N=C=S	none
S=C(NCCc1ccccn1)Nc1ccc(Cl)c(Cl)c1	none
O=C(/C=C/c1cccc([N+](=O)[O-])c1)N1CCOCC1	none
CCCn1c(=O)c2ccccc2n2c(SCCOc3ccc(OC)cc3)nnc12	GRIN3A LBD mod 10.6
COc1ccc(NC(=O)CN(C)C(=O)/C=C/c2cn(-c3ccccc3)nc2-c2cccs2)cc1	none (no result: p-CIP stab down)
CCCOC(=O)c1ccc(Oc2cn[nH]c2-c2ccc(OC)cc2O)cc1	GRIN3A LBD mod 17
CC1(C(=O)Nc2cnc3ccccc3c2)CCN1C(=O)C/C=C/c1ccccc1 (stereo unspecified)	none (no result: p-CIP stab down, MIN6 prolif, GRIN3A LBD mod)
Cc1cc(=O)nc2c3ccccc3n(CC(=O)NC(C)c3ccc4c(c3)OCCO4)n12 (stereo unspecified)	GRIN3A LBD mod 13.4
COc1ccc(/C=N/NC(=O)c2c(C)nnn2-c2nonc2N)cc1OC	GRIN3A LBD mod 19.4
O=C1N/C(=N\S(=O)(=O)c2ccccc2)S/C1=C\c1cc([N+](=O)[O-])ccc1O	GRIN3A LBD mod 14
CN(CC(=O)Nc1cccc(S(=O)(=O)NC2=NCCCCC2)c1)Cc1ccc(C(C)(C)C)cc1	FAS TE block 66
O=C(NCCc1c[nH]c2ccccc12)c1ccc(Cl)cc1	GRIN3A LBD mod 29
Cc1ccccc1NC(=S)NCCc1c[nH]c2ccccc12	none
Cc1ccc(CNc2nc(NCC3CC3)nc3ccsc23)c(C)c1	none (no result: p-CIP stab down, MIN6 prolif, GRIN3A LBD mod)
CCOC(=O)C1(Cc2ccccc2)CCN(Cc2cnn(CC)c2)CC1	none
COc1ccc(S(=O)(=O)N2CCCC2CNC(=O)C(=O)Nc2ccc(F)cc2)cc1 (stereo unspecified)	GRIN3A LBD mod 11 (no result: p-CIP stab down)
O=C(C1CCCN1S(=O)(=O)c1ccc(Cl)c(Cl)c1)N1CCCCC1 (stereo unspecified)	none
COc1ccc(/C=C(\C#N)c2nc3ccccc3[nH]2)cc1O	none
COc1c(O)ccc(/C=C(\C#N)c2nc3ccccc3[nH]2)c1[N+](=O)[O-]	GRIN3A LBD mod 22.8
N#CCC(CNc1ncc(C(F)(F)F)cc1Cl)OC(=O)c1ccc(Cl)cc1 (stereo unspecified)	GRIN3A LBD mod 11
O=S(=O)(Nc1cccc(-c2ccc(N3CCCCCC3)nn2)c1)c1ccc(C(F)(F)F)cc1	none
